IL1B secr inh – inhibitors of inflammasome signaling (IL-1 beta secretion) | THP-1 LPS/ATP IL-1B secretion, AlphaLISA, 16 h; active compounds read low | activity change, % at 57.5 µM | 360,000 tested, 4.7% active | AID 743279; in the data active means activity change below about -50%; inconclusive means mostly about -30% to -49%; further: on the % scale 0 is the no-effect control and ±100 the full control effect
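Secreted IL-1B measured by AlphaLISA bead assay after 16 h compound exposure of THP-1 cells; compounds (final up to 57.5 uM) added 1 h before LPS (250 ng/mL) and ATP (1.25 mM) stimulation; lower signal means less secretion.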
ATXN2 expr inh – inhibitors of ATXN2 expression; HEK-293 ATXN2-luciferase reporter, luminescence, 24 h; Potency, µM (series often up to 57 µM), for inactives: at the highest dose activity change, negative = inhibition, hits mostly inhibitors; 360,000 tested, 0.72% active; AID 1745845; further: potency means the concentration at half of the fitted maximal effect; on the % scale 0 is the no-effect control and ±100 the full control effect; nearly all actives have a fitted effect of over 55% in size
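qHTS (up to 57 uM final) was run with 24 h compound exposure of reporter cells at 37 °C. Each well was multiplexed: SteadyGlo luminescence measured ATXN2-luciferase expression after a fluorogenic Gly-Phe-AFC viability readout (25 uM final).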
TGFb inhibitor – TGF-b pathway inhibition; HepG2 CAGA-GFP TGF-b/SMAD3 reporter, GFP fluorescence, 18 h; TGF-beta stimulated, 500 pg/mL final; Potency, µM (highest dose often 46.1 µM), for the others: at the highest dose activity, negative = inhibition, most hits filed as inhibitors; 410,000 tested, 1.2% active; AID 588855; further: potency means the concentration at half of the fitted maximal effect; on the % scale 0 is the no-effect control and ±100 the full control effect; nearly all actives have a fitted effect of over 65% in size
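Inhibition was scored as loss of TGF-beta-induced (500 pg/mL final, 18 hours, 37 degrees C) GFP in HEPG2 cells carrying a CAGA-GFP reporter, in DMEM with 1% FBS. Well GFP was summed per cell; Activity was normalised to unstimulated and stimulated DMSO wells, then concentration-response fitting.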
ATXN viability – reduces viability in counter-screen for ATXN expression inhibitors | 400,000 tested, 0.49% active | S2 cells (HEK-293 line with an ATXN2-luciferase reporter) viability, CellTiter-Fluor protease fluorescence, 24 h | Potency, µM (series often up to 56.7 µM), usual class: cytotoxic | AID 651635; further: potency means the concentration at half of the fitted maximal effect; nearly all actives have a fitted effect of over 40% in size
HepG2 viability – HepG2 cytotoxicity, counter-screen for TGF-b inhibitors; HepG2 CAGA-GFP viability, ATP luminescence, 18 h; AID 588856; Potency, µM (series often up to 46.1 µM), for the others: top-dose activity change, negative = cytotoxicity, usual class: cytotoxic; 410,000 tested, 0.76% active; further: potency means the concentration at half of the fitted maximal effect
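CellTiter-Glo luminescence gave cytotoxicity after 18 hours at 37 degrees C. The cells were HepG2 CAGA-GFP in 1% FBS DMEM, stimulated with 500 pg/mL TGF-beta after compound addition. %Activity was normalised to no-cell wells (complete cell-killing) and DMSO (no toxicity), and curves were fitted and classified.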
* hit, by the source's call; ! = not confirmed by another sample. An excerpt weighted towards active compounds, which were near 5.7% of everything screened. Unless noted, the call rests on the fitted dose curve; in most records, active means well fitted curve in the direction sought with a large enough effect; inconclusive means small, poorly fitted or top-dose-only effect, or another doubt; inactive means no such curve, though single readings can be large; an effect the other way counts as inactive or inconclusive.

`O=c1cc(O)c(-c2ccc(Cl)cc2)c(Cl)[nH]1` gave IL1B secr inh 15.1, ATXN2 expr inh -10.2%, TGFb inhibitor -7.7%, ATXN viability inactive and HepG2 viability -5.4%.
`CCc1cc(C(=O)N2CCCC(C(=O)c3cccc(OC(C)C)c3)C2)n(C)n1` (stereo unspecified) gave IL1B secr inh 24.1, ATXN2 expr inh -22.0%, TGFb inhibitor -18.6%, ATXN viability inconclusive and HepG2 viability -10.9%.
C[C@@H]1CN(Cc2ccc3c(c2)CN(C(=O)CCc2nc4ccc(F)cc4[nH]2)CCO3)C[C@H](C)O1 was read as ATXN viability inactive.
Screening COc1ccc(CC(N)c2csc(Nc3ccc(S(C)(=O)=O)cc3)n2)cc1 (stereo unspecified) returned IL1B secr inh -14.2, ATXN2 expr inh -14.7%, TGFb inhibitor -2.8%, ATXN viability inactive and HepG2 viability -16.6%.
For CC(C)CCC(CCNCc1ccccn1)c1ccc(Cl)cc1 (stereo unspecified) the results were IL1B secr inh -97.9*, ATXN2 expr inh -37.5%, TGFb inhibitor 0.0%, ATXN viability inactive and HepG2 viability 20µM*.
CCC[C@@H](CN1CCC[C@H]1CN1C(N)=NC[C@H]1CC(C)C)N1C[C@@H](Cc2ccccc2)N(CCc2ccc(Cl)c(Cl)c2)C1=N was read as IL1B secr inh -68.5*, ATXN2 expr inh -10.3%, TGFb inhibitor 5.1%, ATXN viability inactive and HepG2 viability -27.3%.
For O=C(Nc1ccc(Br)cc1)N1CCC(CN2CCCC2)CC1 the results were TGFb inhibitor -0.3% and HepG2 viability -4.4%.
For COc1ccc(CC(N)c2csc(NC(=O)c3cccc(OC(F)(F)F)c3)n2)cc1 (stereo unspecified) the results were IL1B secr inh -60.2*, ATXN2 expr inh inconclusive, TGFb inhibitor inconclusive, ATXN viability inactive and HepG2 viability -99.9%.
For CCN(CC)CCN(Cc1cc2cc(C)ccc2[nH]c1=O)C(=S)NCc1ccco1 the results were IL1B secr inh -61.1*, ATXN2 expr inh -4.2%, TGFb inhibitor -25.6%, ATXN viability inactive and HepG2 viability -32.8%.
CC(C)C(N)c1csc(NC(=O)Nc2cccc(Cl)c2)n1 (stereo unspecified) was read as IL1B secr inh inconclusive, ATXN2 expr inh inconclusive, TGFb inhibitor inconclusive, ATXN viability inconclusive and HepG2 viability -71.2%.
Screening CCCCN(C=O)c1c(CC)nc2c(OCc3ccc(Cl)cc3)cccn12 returned IL1B secr inh -50.7*, ATXN2 expr inh inconclusive, TGFb inhibitor inconclusive, ATXN viability inconclusive and HepG2 viability -32.6%.
Screening CN(C(=O)COC(=O)c1cc(NS(=O)(=O)c2cc([N+](=O)[O-])ccc2Cl)ccc1O)C1CCCCC1 returned IL1B secr inh -80.8*, ATXN2 expr inh -3.1%, TGFb inhibitor inconclusive, ATXN viability inactive and HepG2 viability 1.8%.
`Cc1ccc(NCCCn2cnc(C(=O)Nc3ccc(C)c(C)c3)n2)cc1C` gave IL1B secr inh -6.2, ATXN2 expr inh 1.8%, TGFb inhibitor -8.3%, ATXN viability inactive and HepG2 viability 1.9%.
COc1cc(CCC(=O)Nc2c(C(=O)N3CCN(c4ccccc4)CC3)oc3ccccc23)on1 was read as IL1B secr inh -61.4*, ATXN2 expr inh -14.5%, TGFb inhibitor 0.5%, ATXN viability inactive and HepG2 viability -17.7%.
For COc1ccc(N2CCN(C(=O)c3nc(-c4ccc(Cl)cc4)n4c3CCCCC4)CC2)cc1 the results were ATXN2 expr inh -8.6%, TGFb inhibitor -10.1%, ATXN viability inactive and HepG2 viability 3.1%.
Screening Cc1ccc(-c2csc(NC(=O)CSc3nc4ccccc4c(=O)n3CCCN(C)C)n2)cc1 returned IL1B secr inh -96.6*, ATXN2 expr inh inconclusive, TGFb inhibitor inconclusive, ATXN viability inconclusive and HepG2 viability -102.7%.
For CC(N)c1csc(NC(=O)c2cc(C(C)(C)C)nn2Cc2ccccc2)n1 (stereo unspecified) the results were IL1B secr inh -55.3*, ATXN2 expr inh inconclusive, TGFb inhibitor 22.4µM*, ATXN viability inactive and HepG2 viability -98.9%.
`Cc1sc2nc3c(SC(C)C(=O)O)cc(C(=O)c4ccccc4O)cn3c(=O)c2c1C` (stereo unspecified) gave IL1B secr inh inconclusive, ATXN2 expr inh 8.8%, TGFb inhibitor -35.7%, ATXN viability inconclusive and HepG2 viability 3.1%.
Screening CN(C)CC(C)(C)CNC(=O)c1cnn(-c2nccc(-c3ccc4c(c3)OCO4)n2)c1-c1ccco1 returned ATXN viability inactive.
Screening COC(=O)C1(C)CCCC2(C)C3CCC(C(C)C)C(CO)C3C(CO)CC12 (stereo unspecified) returned IL1B secr inh -60.0*, TGFb inhibitor -14.2%, ATXN viability inconclusive and HepG2 viability -39.7%.
Cc1cccc(NC(=O)Cn2nc(C)c3nn(-c4ccc(Cl)cc4)c(C)c3c2=O)c1C was read as TGFb inhibitor -23.9% and HepG2 viability -18.6%.
Screening Cc1ccc(NC(=O)c2sc3ccccc3c2Cl)cc1 returned TGFb inhibitor -8.6% and HepG2 viability -13.3%.
For CCC(=O)N1N=C(c2ccc(C)o2)CC1c1ccc(N(C)C)cc1 (stereo unspecified) the results were IL1B secr inh inconclusive, ATXN2 expr inh -2.2%, TGFb inhibitor -2.0%, ATXN viability inactive and HepG2 viability 7.08µM*.
For Cc1ccc2c(CN3CCN(Cc4ccccc4)CC3)cc(=O)oc2c1C the results were IL1B secr inh -74.5*, ATXN2 expr inh inconclusive, TGFb inhibitor 17.6%, ATXN viability inactive and HepG2 viability -31.3%.
Cc1ccc(-n2ncc(C(=O)N3CCN(C4CCCCC4)CC3)c2C2CCN(C(=O)OC(C)(C)C)CC2)cc1C was read as TGFb inhibitor -1.6% and HepG2 viability 11.1%.
Screening COc1ccc(C2c3ccc(O)cc3Oc3ncn(CCN4CCOCC4)c(=N)c32)cc1 (stereo unspecified) returned IL1B secr inh inconclusive, ATXN2 expr inh -18.2%, TGFb inhibitor -14.2%, ATXN viability inactive and HepG2 viability -20.3%.
CC(=O)c1cccc(Nc2nc(-c3sc(C)nc3C)cs2)c1 was read as IL1B secr inh -57.1*, ATXN2 expr inh 0.0%, TGFb inhibitor 15.8%, ATXN viability inactive and HepG2 viability -21.6%.
Screening Cc1ccc(Cn2c(=N)n(CC(O)COc3ccccc3)c3ccccc32)cc1 (stereo unspecified) returned IL1B secr inh 0.0, ATXN2 expr inh -23.9%, TGFb inhibitor inconclusive, ATXN viability inactive and HepG2 viability 2.82µM*.
For COc1ccccc1Nc1c2c(nc3ccc(NC(=O)c4ccc(N(C)C)cc4)cc13)CCCC2 the results were TGFb inhibitor inconclusive and HepG2 viability -49.4%.
For Cc1cc(C)c(S(=O)(=O)NCC(c2ccco2)N2CCOCC2)c(C)c1 (stereo unspecified) the results were ATXN2 expr inh -14.4%, TGFb inhibitor -15.1%, ATXN viability inactive and HepG2 viability -9.2%.
CC(C)c1ccc(NC(=S)NCCc2c[nH]c3ccccc23)cc1 was read as IL1B secr inh -52.8*, ATXN2 expr inh 0.5%, TGFb inhibitor inconclusive, ATXN viability inactive and HepG2 viability -20.1%.
